# Hit rate of the full screen: of about 390,000 compounds, about 4,000 (1%) were called active. About 7% were inconclusive and are not listed. No cut-off for these calls is given here. The entries come from a sample that favours actives as a whole.
# Target: T1, DNA polymerase iota (Homo sapiens) (UniProt Q9UNA4)
# T1 sequence (whole entry): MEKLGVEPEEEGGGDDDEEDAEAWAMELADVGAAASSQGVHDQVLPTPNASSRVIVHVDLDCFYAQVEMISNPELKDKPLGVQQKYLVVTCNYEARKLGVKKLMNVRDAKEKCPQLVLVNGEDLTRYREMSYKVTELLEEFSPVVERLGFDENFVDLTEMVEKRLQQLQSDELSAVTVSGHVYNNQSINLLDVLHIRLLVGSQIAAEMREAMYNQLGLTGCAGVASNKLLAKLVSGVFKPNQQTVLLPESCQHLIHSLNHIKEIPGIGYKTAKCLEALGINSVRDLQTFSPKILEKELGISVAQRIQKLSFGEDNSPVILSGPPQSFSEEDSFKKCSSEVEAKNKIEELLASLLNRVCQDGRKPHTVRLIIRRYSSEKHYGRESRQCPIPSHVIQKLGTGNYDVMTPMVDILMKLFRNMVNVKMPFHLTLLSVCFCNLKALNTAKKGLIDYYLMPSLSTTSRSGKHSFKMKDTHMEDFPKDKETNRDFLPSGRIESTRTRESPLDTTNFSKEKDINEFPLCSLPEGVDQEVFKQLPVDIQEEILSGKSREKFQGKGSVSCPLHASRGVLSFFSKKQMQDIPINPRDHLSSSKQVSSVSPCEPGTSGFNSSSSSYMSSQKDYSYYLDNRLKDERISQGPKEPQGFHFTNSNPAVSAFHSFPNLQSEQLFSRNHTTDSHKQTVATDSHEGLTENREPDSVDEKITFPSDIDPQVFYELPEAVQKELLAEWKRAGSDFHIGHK
# Assay: qHTS for Inhibitors of Polymerase Iota. [Related pubchem assays (depositor defined):AID588623]
# Format: functional
row,SMILES,Potency
1,COc1ccc(OC)c(/C=C/c2cccc3c2N(CCCCI)C=S3/C=C/c2cc(OC)ccc2OC)c1 (configuration not stated),70.8 µM (active)
2,Cl.NC(CCC(=O)O)C(=O)O (configuration not stated),inactive
